# Screening results as filed in PubChem BioAssay.
# TGFb SMAD3 inh: qHTS for Inhibitors of TGF-b | Potency, µM (top dose mostly 46.1 µM), for inactives: at the top dose activity, negative = inhibition, actives largely listed as inhibitors | HepG2 CAGA-GFP TGF-b/SMAD3 reporter, GFP fluorescence, 18 h; TGF-beta stimulated, 500 pg/mL final | 1.2% of 410,000 active; note: % is set by controls: 0 for no effect and ±100 for the full control effect; nearly all actives have a fitted effect of over 65% in size
#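 HEPG2 CAGA-GFP reporter cells (1000/well, DMEM with 1% FBS) received compounds, then recombinant TGF-beta at 500 pg/mL final for 18 hours at 37 degrees C. Per-cell GFP summed per well was normalised to unstimulated and stimulated DMSO controls before curve fitting.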
# A549 tox-1: Nrf2 qHTS screen for inhibitors: counterscreen for cytotoxicity; A549 ARE-Fluc cells, CellTiter-Fluor viability, 18-24 h; 0.16% of 390,000 active; Potency, µM (top dose mostly 46 µM), inactives show at the top dose activity change, negative = cytotoxicity, usual class: inhibitors; note: % is set by controls: 0 for no effect and ±100 for the full control effect
#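 A549 ARE_Fluc cells in 5% FBS OPTI-MEM were exposed to compounds in concentration-response for 18-24 h at 37 deg C. Viability was read by CellTiter-Fluor fluorescence (Ex 405/Em 525) after 30 min, before the luciferase read.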
# ATXN2 expr inh: Primary qHTS for Inhibitors of ATXN expression. HEK-293 ATXN2-luciferase reporter, luminescence, 24 h. Potency, µM (series often up to 57 µM), without a hit: top-dose activity change, negative = inhibition, hits mostly inhibitors. 0.72% of 360,000 active. AID 1745845, 2022; note: % is set by controls: 0 for no effect and ±100 for the full control effect; nearly all actives have a fitted effect of over 55% in size
#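 ATXN2-luciferase reporter cells (luciferase flanked by upstream and downstream ATXN2 gene portions) were treated 24 h at 37 °C with compounds at up to 57 uM. SteadyGlo luminescence gave expression; GF-AFC fluorescence gave viability.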
# Nrf2 block: Nrf2 qHTS screen for inhibitors. 2.1% of 360,000 active. Potency, µM (series often up to 46 µM), for inactives: top-dose activity change, negative = inhibition, actives largely listed as inhibitors. AID 504444, 2011. A549 ARE-Fluc reporter, luciferase luminescence, 18-24 h; note: % is set by controls: 0 for no effect and ±100 for the full control effect; nearly all actives have a fitted effect of over 60% in size
#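 Nrf2 activity is the BugLite luminescence, read 15 min after reagent at room temperature, following CellTiter-Fluor cytotoxicity readout (30 min, 37C). Compound titrations were applied for 18-24 h to 5000 A549 ARE_Fluc cells/well in 5% FBS OPTI-MEM.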
# HepG2 tox-1: qHTS for Inhibitors of TGF-b: Cytotox Counterscreen. HepG2 CAGA-GFP viability, ATP luminescence, 18 h. Potency, µM (titrated, usually from 46.1 µM), for the others: at the highest dose activity change, negative = cytotoxicity, usual class: cytotoxic. 0.76% of 410,000 active. AID 588856, 2011
#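 HepG2 CAGA-GFP cells (1000/well, DMEM with 1% FBS) received compound, then TGF-beta at 500 pg/mL final, and were incubated 18 hours at 37 degrees C. Viability was read by CellTiter-Glo luminescence. Media-only wells were set as complete cell-killing and DMSO as no toxicity.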
# ATXN viability: Viability Counterscreen for Primary qHTS for Inhibitors of ATXN expression | S2 cells (HEK-293 line with an ATXN2-luciferase reporter) viability, CellTiter-Fluor protease fluorescence, 24 h | Potency, µM (highest dose often 56.7 µM), hits mostly cytotoxic | 0.49% of 400,000 active; note: nearly all actives have a fitted effect of over 40% in size
# FLuc enzyme inh: Nrf2 qHTS screen for inhibitors: Purified Fluc Biochemical Counterscreen for Hit Validation | shares compounds with Nrf2 block | purified firefly luciferase, luminescence inhibition | Potency, µM (series often up to 57.5 µM), for the others: top-dose activity change, negative = inhibition, most hits filed as inhibitors | 4% of 1,400 active | AID 720522, 2013; note: % is set by controls: 0 for no effect and ±100 for the full control effect; nearly all actives have a fitted effect of over 65% in size
# Target sequence (P08659 whole entry, looked up): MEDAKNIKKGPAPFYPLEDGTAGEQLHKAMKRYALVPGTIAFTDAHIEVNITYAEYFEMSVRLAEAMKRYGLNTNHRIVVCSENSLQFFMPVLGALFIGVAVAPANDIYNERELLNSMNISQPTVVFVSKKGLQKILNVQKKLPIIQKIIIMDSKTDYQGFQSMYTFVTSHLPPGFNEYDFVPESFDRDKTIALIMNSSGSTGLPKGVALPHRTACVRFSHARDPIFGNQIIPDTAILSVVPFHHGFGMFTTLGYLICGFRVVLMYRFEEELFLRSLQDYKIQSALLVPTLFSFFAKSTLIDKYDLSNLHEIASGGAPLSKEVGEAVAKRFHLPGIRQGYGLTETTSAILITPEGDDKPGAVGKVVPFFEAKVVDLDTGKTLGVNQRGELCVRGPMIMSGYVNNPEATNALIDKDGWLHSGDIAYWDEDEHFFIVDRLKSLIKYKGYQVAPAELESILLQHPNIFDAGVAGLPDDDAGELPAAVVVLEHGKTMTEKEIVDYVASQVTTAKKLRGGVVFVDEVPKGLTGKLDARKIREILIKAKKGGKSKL
# A549 tox-2: Nrf2 qHTS screen for inhibitors: A549 ARE-Fluc Cytotoxicity Counterscreen for Hit Validation; shares compounds with Nrf2 block; A549 ARE-Fluc cells, cytotoxicity counterscreen; Potency, µM (doses to about 46.1 µM), for inactives: at the top dose activity change, negative = cytotoxicity, most hits filed as inhibitors; 2% of 1,400 active; AID 720523, 2013;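 note: cells exposed to compounds for 18 to 24 hours; % is set by controls: 0 for no effect and ±100 for the full control effect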
# Nrf2 ARE inh: Nrf2 qHTS screen for inhibitors: Nrf2 A549 ARE-Fluc Confirmation Assay for Hit Validation. shares compounds with Nrf2 block. A549 ARE-firefly luciferase reporter, luminescence. Potency, µM (titrated, usually from 46.1 µM), inactives show at the top dose activity change, negative = inhibition, actives largely listed as inhibitors. 74% of 1,400 active; note: % is set by controls: 0 for no effect and ±100 for the full control effect; nearly all actives have a fitted effect of over 65% in size
# TGFb CAGA inh: qHTS for Inhibitors of TGF-b: Confirmation of Cherry Picks; shares compounds with TGFb SMAD3 inh; HepG2 CAGA-GFP TGF-b reporter, GFP fluorescence, 18 h; cells stimulated with TGF-beta, 500 pg/mL; Potency, µM (titrated, usually from 46.1 µM), for inactives: at the top dose activity, negative = inhibition, most hits filed as inhibitors; 63% of 1,600 active; AID 720534, 2013; note: % is set by controls: 0 for no effect and ±100 for the full control effect; nearly all actives have a fitted effect of over 65% in size
# HepG2 tox-2: qHTS for Inhibitors of TGF-b: Cytotox Counterscreen for Cherry Picks | HepG2 CAGA-GFP viability, ATP luminescence, 18 h; cells stimulated with TGF-beta, 500 pg/mL | 27% of 1,600 active | shares compounds with TGFb SMAD3 inh | Potency, µM (series often up to 46.1 µM), for the others: at the highest dose activity, negative = cytotoxicity, hits mostly inhibitors; note: % is set by controls: 0 for no effect and ±100 for the full control effect; nearly all actives have a fitted effect of over 70% in size
# CCL64 TGFb inh: qHTS for Inhibitors of TGF-b: CCL64 Cells Orthogonal Assay for Cherry Picks; shares compounds with TGFb SMAD3 inh; 41% of 1,600 active; CCL64 CAGA-GFP reporter, TGF-b stimulated, GFP fluorescence, 18 h; Potency, µM (doses to about 46.1 µM), for the others: at the highest dose activity, negative = inhibition, hits mostly inhibitors; AID 720536, 2013; note: nearly all actives have a fitted effect of over 65% in size
# COP TGFb inh: qHTS for Inhibitors of TGF-b: Hit Validation in HepG2 Cells using COP promoter | shares compounds with TGFb SMAD3 inh | HepG2 COP-GFP TGF-b reporter, GFP fluorescence, 18 h; cells stimulated by added recombinant TGF-beta | Potency, µM (top dose mostly 46.1 µM), for the others: top-dose activity, negative = inhibition, most hits filed as inhibitors | 3% of 1,600 active; note: nearly all actives have a fitted effect of over 70% in size
# Numbers without * were called inactive; i = inactive; ? = inconclusive; · = no result shown; [ ] = another dose, or the depositor's remark. Hits are enriched below; roughly 3.8% of the tested compounds scored in any of these assays. Calls come from the whole dose curve; as a rule, active = well fitted curve in the direction sought with a large enough effect; inconclusive = small, poorly fitted or top-dose-only effect, or another doubt; inactive = no such curve, though single readings can be large; an effect the other way counts as inactive or inconclusive. Potency is the fitted concentration of half-maximal effect.
SMILES,TGFb SMAD3 inh,A549 tox-1,ATXN2 expr inh,Nrf2 block,HepG2 tox-1,ATXN viability,FLuc enzyme inh,A549 tox-2,Nrf2 ARE inh,others
CCc1nc2ccc(Br)cc2c(=O)n1-c1ccccc1C(F)(F)F,-3.4%,-4.9%,-9.1%,3.8%,-35.2%,i,·,·,·,
COc1ccc(CC2C(=O)NC(C)C(=O)N(C)C3C(=O)N(C)C(Cc4ccc(O)c(c4)Oc4ccc(cc4)C3O)C(=O)NC(C)C(=O)NC(C)C(=O)N2C)cc1 (configuration not stated),-116.2%,?,0.0844µM*,1.3µM*,-19.9%,?,3.4%,?,0.411µM*,TGFb CAGA inh=0.0065µM*;HepG2 tox-2=1.64µM*;CCL64 TGFb inh=0.0116µM*;COP TGFb inh=5.3%
CC1=C(N2CC2)C(=O)C(CO)=C(N2CC2)C1=O,0.316µM*,9.2µM*,0.119µM*,0.517µM*,-110.4%,2.67µM*,1.9%,-9.8%,1.64µM*,TGFb CAGA inh=0.103µM*;HepG2 tox-2=0.206µM*;CCL64 TGFb inh=-113.1%;COP TGFb inh=-86.5%
CCNc1cc(N2CCN(C)CC2)ccc1[N+](=O)[O-],-10.4%,-26.7%,-21.4%[2.22 µM],-5.6%,-23.2%,?,·,·,·,
O=C(Nc1cccc(Cl)c1)c1cnc2sc(N3CCCC3)nn2c1=O,·,-0.6%,·,5.17µM*,-17.6%,·,-2.8%,-11.4%,4.61µM*,
CN(C)c1ccc(C(=O)N/N=C/C23CC[C@@H](O)CC2(O)CC[C@@H]2[C@@H]3CCC3(C)C(C4=CC(=O)OC4)CCC23O)cc1 (some centres not stated),?,?,·,5.8µM*,-86.9%,?,1.1%,?,3.66µM*,
CC[C@@]1(O)C(=O)OCc2c1cc1n(c2=O)Cc2cc3ccccc3nc2-1,-20.3%,-13.9%,0.0193µM*,2.06µM*,-39.3%,·,2.0%,?,0.461µM*,
CC1=CC(C)CC(C)OC(=O)CC(c2ccc(O)cc2)NC(=O)C(Cc2c(Br)[nH]c3ccccc23)N(C)C(=O)C(C)NC(=O)C(C)C1 (configuration not stated),15.8µM*,1.84µM*,?,0.581µM*,-7.9%,0.015µM*,-11.2%,?,1.46µM*,TGFb CAGA inh=?;HepG2 tox-2=?;CCL64 TGFb inh=0.259µM*;COP TGFb inh=79.4%
C[n+]1c2cc(N)ccc2cc2ccc(N)cc21,-99.5%,?,3.16µM*,1.46µM*,-27.9%,·,-12.6%,86.2%,1.64µM*,
COc1ccc(C(c2nnnn2-c2ccc3c(c2)OCCO3)N2CCC3(CC2)C(=O)NCN3c2ccccc2)cc1 (configuration not stated),?,·,-22.6%,·,-1.7%,?,·,·,·,
CCCCCCn1c(=O)c(C(=O)Nc2ncccc2C)c(O)c2ccccc21,8.9%,-22.6%,·,8.2µM*,-21.7%,i,-0.1%,-13.7%,?,
Cc1ccc([C@@H]2CC(=O)[C@@H]3CN(S(=O)(=O)c4ccccc4C)[C@H](c4ccc(Cl)cc4)C[C@@H]3N2S(=O)(=O)c2ccc(C)cc2)cc1,-1.1%,·,-8.4%,·,-2.4%,?,·,·,·,
COc1ccccc1CNC(=O)Cn1c(=O)oc2cc(S(=O)(=O)N3CCC(C)CC3)ccc21,?,-6.4%,-20.4%,?,-32.9%,i,·,·,·,
O=C(COc1cc(Cl)ccc1Cl)Nc1ccc(Cl)cc1C(=O)c1ccccc1,6.5%,0.0%,·,6.1%,-12.4%,·,·,·,·,
Cc1[nH]c2ccc(OC(F)(F)F)cc2c1CCNCc1cccc([N+](=O)[O-])c1,?,-0.2%,?,3.2%,i,i,·,·,·,
CC[C@@]1(O)C(=O)OCc2c1cc1n(c2=O)Cc2cc3c(N)cccc3nc2-1,0.562µM*,?,-9.7%,0.651µM*,-5.1%,?,-9.2%,?,0.259µM*,TGFb CAGA inh=1.16µM*;HepG2 tox-2=0.411µM*;CCL64 TGFb inh=-16.9%;COP TGFb inh=-1.4%
Cc1cc(S(=O)(=O)NC(C)C)ccc1OCC(=O)N1CCN(Cc2ccc3c(c2)OCO3)CC1,?,-28.6%,-21.5%,9.2µM*,-32.1%,i,-1.9%,-3.4%,-23.6%,
CC1=CC2OC3CC4OC(=O)C=CC=CC(=O)OCCC(C)C(O)C(=O)OCC2(CC1O)C4(C)C31CO1 (configuration not stated),-119.2%,·,?,0.0731µM*,-3.4%,?,-10.7%,·,3.66µM*,TGFb CAGA inh=0.0116µM*;CCL64 TGFb inh=0.0046µM*;COP TGFb inh=9.6%
